From PubChem BioAssay (NCI) come the findings set out here.

Common to all, as to experiment: NCI-60 one-dose screen, 48 h (100 = growth as untreated, 0 = no growth, -100 = all killed)
One experiment concerns SR leukemia. The following applies: 10 µM unless noted.
The test system of a further experiment is RPMI-8226 leukemia. The note with it: 10 µM.
A further experiment deals with OVCAR-8 ovarian. The note with it: 10 µM unless noted.
A further experiment has as its system OVCAR-5 ovarian. The note with it: 10 µM unless noted.
The test system of a further experiment is OVCAR-4 ovarian. The note with it: 10 µM unless noted.
A further experiment deals with SK-OV-3 ovarian. The following applies: 10 µM.
The subject of another experiment is IGROV1 ovarian. The note with it: 10 µM unless noted.
The subject of another experiment is OVCAR-3 ovarian. The following applies: 10 µM unless noted.
In another experiment the test system is HS 578T breast. The note with it: 10 µM unless noted.
The subject of the next experiment is NCI/ADR-RES ovarian. The note with it: 10 µM unless noted.
Another experiment concerns BT-549 breast. The note with it: 10 µM unless noted.
Another experiment concerns MDA-MB-435 melanoma. The following applies: 10 µM unless noted.
The test system of the next experiment is SW-620 colon. The following applies: 10 µM unless noted.
For the next experiment, the system named is MCF7 breast. The note with it: 10 µM unless noted.
The next experiment has as its system HCT-116 colon. The note with it: 10 µM unless noted.
The test system of the next experiment is HCC-2998 colon. The note with it: 10 µM unless noted.
The subject of another experiment is T-47D breast. The note with it: 10 µM.
The next experiment deals with KM12 colon. The note with it: 10 µM unless noted.

Compounds without any hit were thinned out: in the full panel of roughly 83,000, 20% have a hit.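 Cells were grown in 96-well plates and exposed to the test compound at a single concentration for 48 hours; results are reported as percent growth, with values below 10 considered active.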 A number with no mark means an inactive call. The source made the active and inactive calls.

For the molecule `Brc1ccc(SCN(CSc2ccc(Br)cc2)Cc2ccccc2)cc1`, the growth is 34.6% with SR leukemia; 36.3% in the experiment on RPMI-8226 leukemia; 74.4% in the experiment with OVCAR-8 ovarian; 90.1% in the experiment on OVCAR-5 ovarian; 75.5% with OVCAR-4 ovarian; 93.9% with SK-OV-3 ovarian. Besides, the growth in the experiment with IGROV1 ovarian was 35.6%; with OVCAR-3 ovarian it was 91.6%; in the experiment on HS 578T breast, 88.1%; with NCI/ADR-RES ovarian, 73.4%; with BT-549 breast, -15.2% (active); in the experiment with MDA-MB-435 melanoma it was 75.8%. The growth in the experiment with SW-620 colon was 102%; in the experiment on MCF7 breast, 66.2%; in the experiment on HCT-116 colon it was 57.8%; with HCC-2998 colon it was 113%.
As to `COc1ccc(CSc2nc3cc(OC)c(OC)cc3c(=O)n2-c2ccc(Cl)cc2)cc1`, the growth in the experiment with SR leukemia was 102%; in the experiment with RPMI-8226 leukemia, 90.8%; with OVCAR-8 ovarian it was 98.7%; in the experiment on OVCAR-5 ovarian, 94.2%; in the experiment on OVCAR-4 ovarian it was 103%; with SK-OV-3 ovarian, 105%. The growth in the experiment with IGROV1 ovarian is 104%; with OVCAR-3 ovarian it was 103%; with NCI/ADR-RES ovarian it was 101%; in the experiment on T-47D breast, 95.4%; in the experiment on BT-549 breast, 100%; with MDA-MB-435 melanoma it was 98%. Also, the growth with SW-620 colon is 99.2%; with MCF7 breast it was 101%; in the experiment with HCT-116 colon it was 98.4%; in the experiment on HCC-2998 colon, 108%; in the experiment with KM12 colon, 102%.
As for `C=CC(=O)N1CC2(CCC(n3nc(-c4ccc(Oc5ccccc5)cc4)c4c(N)ncnc43)CC2)C1`, the growth is -23.2% (active) in the experiment on SR leukemia; -56% (active) in the experiment on RPMI-8226 leukemia; -36.5% (active) in the experiment on OVCAR-8 ovarian; -0.902% (active) in the experiment on OVCAR-5 ovarian; -10.7% (active) in the experiment on OVCAR-4 ovarian; -24.6% (active) in the experiment on SK-OV-3 ovarian. Moreover, the growth is -51.2% (active) with IGROV1 ovarian; -36.6% (active) with OVCAR-3 ovarian; -9.16% (active) in the experiment on NCI/ADR-RES ovarian; 14.6% in the experiment with T-47D breast; -81.1% (active) in the experiment on MDA-MB-435 melanoma; 0.371% (active) in the experiment with SW-620 colon. The growth in the experiment with MCF7 breast is 1.86% (active); in the experiment on HCT-116 colon it was -82.7% (active); in the experiment on HCC-2998 colon, -77.8% (active); in the experiment with KM12 colon, -29.1% (active).
As to `Cc1ccc(S(=O)(=O)N2CCc3ccc(O)c4c3C2Cc2ccc3c(c2-4)OCO3)cc1` (configuration not stated), the growth was 14.8% in the experiment with SR leukemia; 27.4% in the experiment on RPMI-8226 leukemia; 31.1% with OVCAR-8 ovarian; 45.8% in the experiment with OVCAR-5 ovarian; 45.6% in the experiment with OVCAR-4 ovarian; 7.28% (active) in the experiment with SK-OV-3 ovarian. In addition, the growth in the experiment on IGROV1 ovarian was 41.6%; in the experiment on OVCAR-3 ovarian, -47.7% (active); in the experiment on NCI/ADR-RES ovarian, 9.54% (active); in the experiment with T-47D breast it was 46%; in the experiment on MDA-MB-435 melanoma, -4.03% (active); with SW-620 colon it was 37.2%. The growth in the experiment on MCF7 breast was 20.6%; with HCT-116 colon, 13%; in the experiment with HCC-2998 colon it was -25.8% (active); in the experiment with KM12 colon, 12.5%.
For `C=C(C)CCCC(C)CC#N` (configuration not stated), the growth with SR leukemia is 90.8%; with RPMI-8226 leukemia, 102%; in the experiment on OVCAR-8 ovarian, 106%; in the experiment with OVCAR-5 ovarian, 103%; in the experiment on OVCAR-4 ovarian, 105%; in the experiment with SK-OV-3 ovarian, 103%. The growth in the experiment on IGROV1 ovarian was 107%; with OVCAR-3 ovarian it was 99.8%; in the experiment on HS 578T breast, 110%; in the experiment with T-47D breast, 92.7%; in the experiment on MDA-MB-435 melanoma it was 104%; in the experiment with SW-620 colon it was 115%. Further, the growth in the experiment with MCF7 breast was 99.3%; with HCT-116 colon, 97.5%; in the experiment with HCC-2998 colon it was 104%; in the experiment on KM12 colon it was 95%.
Take `COc1ccc(NC(=O)c2ccc3c(c2)nc(-c2ccc(Cl)cc2)n3-c2cc(C(C)(C)C)[nH]n2)cc1`: the growth with SR leukemia is 79.7%; in the experiment with RPMI-8226 leukemia, 90.2%; with OVCAR-8 ovarian, 89.3%; in the experiment with OVCAR-5 ovarian, 100%; with OVCAR-4 ovarian, 72.7%; in the experiment with SK-OV-3 ovarian it was 114%. For the same molecule, the growth with IGROV1 ovarian is 88.7%; in the experiment with OVCAR-3 ovarian, 94.5%; in the experiment with NCI/ADR-RES ovarian, 80.1%; with T-47D breast it was 74.5%; in the experiment on BT-549 breast it was 81.3%; with MDA-MB-435 melanoma, 88.9%. The growth in the experiment with SW-620 colon was 104%; in the experiment with MCF7 breast it was 83%; with HCT-116 colon it was 80.7%; with HCC-2998 colon, 112%; with KM12 colon it was 84%.
`CCOc1ccc(-c2cnnn2-c2nonc2-n2cccc2)cc1`: the growth was 1.35% (active) in the experiment on SR leukemia; 12.5% in the experiment on RPMI-8226 leukemia; 25.9% in the experiment on OVCAR-8 ovarian; 41.1% in the experiment with OVCAR-5 ovarian; 39.6% in the experiment with OVCAR-4 ovarian; -1.75% (active) in the experiment with SK-OV-3 ovarian. Also, the growth in the experiment with IGROV1 ovarian is 36.5%; with OVCAR-3 ovarian it was -37.1% (active); in the experiment on NCI/ADR-RES ovarian, -5.39% (active); in the experiment on T-47D breast, 49%; in the experiment with BT-549 breast, 41.1%; in the experiment on MDA-MB-435 melanoma, -31.2% (active). In addition, the growth in the experiment on SW-620 colon is 21.7%; in the experiment on MCF7 breast it was 21.9%; with HCT-116 colon it was 6.67% (active); in the experiment with HCC-2998 colon it was 0.666% (active); in the experiment on KM12 colon, 8.62% (active).
Regarding `CCCCCCCCCCCC(=O)[O][Sn]([CH2]CCC)([CH2]CCC)[CH2]CCC`, the growth in the experiment on SR leukemia is -42.7% (active); with RPMI-8226 leukemia, -34% (active); in the experiment on OVCAR-8 ovarian, -81.4% (active); in the experiment on OVCAR-5 ovarian, -96.9% (active); in the experiment on OVCAR-4 ovarian, -98.5% (active); in the experiment on SK-OV-3 ovarian it was -100% (active). Besides, the growth in the experiment on IGROV1 ovarian is -77.1% (active); in the experiment on OVCAR-3 ovarian, -97.5% (active); in the experiment on HS 578T breast, -20.2% (active); in the experiment with T-47D breast it was -89.9% (active); with MDA-MB-435 melanoma it was -91.6% (active); in the experiment on SW-620 colon, -43.2% (active). The growth with MCF7 breast was -88.2% (active); with HCT-116 colon, -100% (active); in the experiment with HCC-2998 colon it was -92.2% (active); in the experiment with KM12 colon it was -91.4% (active).
Regarding `CC1(C)N=C(N)N=C(N)N1c1cccc(/C=C/C=C/c2cccc([N+](=O)[O-])c2)c1`, the growth in the experiment on SR leukemia is 37%; in the experiment with RPMI-8226 leukemia, 8.42% (active); with OVCAR-8 ovarian it was 84.1%; in the experiment on OVCAR-5 ovarian, 44.7%; in the experiment on OVCAR-4 ovarian it was 65.3%; with SK-OV-3 ovarian it was 83.3%. Further, the growth with IGROV1 ovarian was 35.3%; in the experiment on OVCAR-3 ovarian it was 30.1%; in the experiment with NCI/ADR-RES ovarian, 108%; with T-47D breast, 78.1%; in the experiment on BT-549 breast, 46.1%; with MDA-MB-435 melanoma, 23.3%. Further, the growth in the experiment with SW-620 colon is 44.6%; with MCF7 breast, 57.9%; in the experiment with HCC-2998 colon, 45.1%; with KM12 colon, 35.5%.
